According to PubChem BioAssay (EPA / NIEHS):
Where “and” joins values, the source holds several entries; their conditions need not be identical. Identical values can stand only once. A structure can be active in one record and inactive in another. Calls of active or inactive are those of the source. The calls were made as follows: active = hit-call score of the fitted dose curve at least 0.9, where 1 is the maximum; inactive = score below 0.9.

How the values were obtained:
[1] = read-out: Monokine induced gamma interferon (MIG), CXCL9 (gene 4283); test: BSK_KF3CT_MIG: BioMAP Diversity Plus: KF3CT Assay for Monokine induced gamma interferon (MIG) Biomarker Activity (AID 2284248); conditions: primary human keratinocytes with fibroblasts
Method in brief: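 MIG in dosed human skin co-cultures was measured by ELISA at 24 h, relative to DMSO.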

[2] = read-out: Collagen I, COL1A1 (gene 1277); test: BSK_hDFCGF_CollagenI: BioMAP Diversity Plus: hDFCGF Assay for Collagen I Biomarker Activity (AID 2284250); conditions: primary human foreskin fibroblasts
Method: BSK_hDFCGF is a cell-based, multiplexed-readout assay that uses foreskin fibroblast, a human skin primary cell, with measurements taken at 24 hours after chemical dosing in a 96-well plate.BSK_hDFCGF_CollagenI is an assay component measured in the BSK_hDFCGF assay. It measures Collagen I antibody related to regulation of gene protein expression using ELISA technology.Data from the assay component BSK_hDFCGF_CollagenI was analyzed at the endpoint, BSK_hDFCGF_CollagenI, in the positive analysis fitting direction relative to DMSO as the negative control and baseline of activity. Using a type of binding reporter, gain or loss-of-signal activity can be used to understand protein changes. To generalize the intended target to other relatable targets, this assay endpoint is annotated to the 'cell adhesion molecules' intended target family, where the subfamily is 'collagen'.
(§1) The levels of cell surface (or secreted, indicated by the prefix "s") biomarker endpoints were measured by ELISA. Overt cytotoxicity to cells in confluent adherent cultures (all systems other than the BT system) was assessed by measuring total protein levels using sulforhodamine B (SRB) staining in parallel cultures at the time of biomarker measurements, indicated as SRB endpoints. For proliferation assays for adherent cell types, individual cell types are cultured at sub-confluence and relative cell numbers quantified by SRB staining at time points optimized for each system (48 h: 3C and CASM3C systems; 72 h: BT and HDF3CGF systems; 96 h: SAg system). SRB was performed by staining cells with 0.1% SRB after fixation with 10% TCA and reading wells at 560 nm.Viability and proliferation of PBMC (T cells) was quantified by Alamar Blue reduction for the SAg and BT systems. For PBMC viability (referred to as PBMC Cytotoxicity within the assay endpoint names), cells were plated (75,000/well in a 96-well plate) and then chemical samples added for 1 h before addition of activators, SEB and TSST-1 (20 ng/mL final concentration each). Cells were incubated for 90 h. Then, Alamar Blue (20 uL/well) (Invitrogen, Cat DAL1100) was added for 6 h, and the plates were read with a fluorescence microplate reader at 546/580 nm (excitation/emission). For PBMC proliferation, cells were plated and activated as above but incubated for only 16 h prior to addition of Alamar Blue. Plates were read after 6 h.

[3] = read-out: Interferon-inducible T-cell alpha chemoattractant (ITAC), CXCL11 (gene 6373); test: BSK_hDFCGF_ITAC: BioMAP Diversity Plus: hDFCGF Assay for Interferon-inducible T-cell alpha chemoattractant (ITAC) Biomarker Activity (AID 2284251); conditions: primary human foreskin fibroblasts
Method in brief: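 ELISA readout of I-TAC after 24 h chemical exposure; human dermal foreskin fibroblast primary cells. Positive-direction fitting vs DMSO baseline. Parallel SRB total-protein staining (0.1% SRB after 10% TCA fixation, 560 nm) flags cytotoxicity.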

[4] = read-out: Plasminogen activator inhibitor-1 (PAI1), SERPINE1 (gene 5054); test: BSK_KF3CT_PAI1: BioMAP Diversity Plus: KF3CT Assay for Plasminogen activator inhibitor-1 (PAI1) Biomarker Activity (AID 2284252); conditions: primary human keratinocytes with fibroblasts
Method in brief: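 Human primary keratinocyte/foreskin fibroblast co-culture was dosed with compound and sampled at 24 h. PAI-1 was quantified by ELISA, with activity fitted in the positive direction relative to DMSO vehicle as baseline.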

[5] = read-out: Interleukin-8 (IL8), CXCL8 (gene 3576); test: BSK_KF3CT_IL8: BioMAP Diversity Plus: KF3CT Assay for Interleukin-8 (IL8) Biomarker Activity (AID 2284254); conditions: primary human keratinocytes with fibroblasts
Method in brief: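 Using parallel SRB-stained cultures to flag overt toxicity, the study quantified IL-8 by ELISA in human keratinocyte–foreskin fibroblast co-cultures 24 h after dosing, with DMSO as negative control and baseline.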

[6] = read-out: Plasminogen activator inhibitor-1 (PAI1), SERPINE1 (gene 5054); test: BSK_MyoF_PAI1: BioMAP Diversity Plus: MyoF Assay for Plasminogen activator inhibitor-1 (PAI1) Biomarker Activity (AID 2284256); conditions: primary human lung fibroblasts;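 as to outcome: PAI-1 protein level measured by ELISA in fibroblast cultures; PAI-1 read 24 h after compound addition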
Method in brief: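 In this multiplexed primary-cell system, fibroblasts from human lung received compound for 24 h before ELISA detection of PAI-1; overt toxicity was checked by SRB (0.1%, TCA-fixed, 560 nm) in parallel wells.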

[7] = read-out: Vascular cell adhesion molecule 1 (VCAM1), VCAM1 (gene 7412); test: BSK_BF4T_VCAM1: BioMAP Diversity Plus: BF4T Assay for Vascular cell adhesion molecule 1 (VCAM1) Biomarker Activity (AID 2284249); conditions: primary human bronchial epithelial cells with fibroblasts
Method in brief: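 Human bronchial epithelial cell and dermal fibroblast co-culture exposed 24 h. VCAM-1 measured by ELISA; parallel SRB total-protein staining for cytotoxicity. Fitted in positive direction relative to DMSO.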

[8] = read-out: Monocyte Chemoattractant Protein-1 (MCP1), CCL2 (gene 6347); test: BSK_IMphg_MCP1: BioMAP Diversity Plus: IMphg Assay for Monocyte Chemoattractant Protein-1 (MCP1) Biomarker Activity (AID 2284253); conditions: primary human endothelial cells with macrophages
Method in brief: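 Human venular endothelial cells co-cultured with macrophages; MCP-1 measured by ELISA 24 hours post-dose and fitted against DMSO. Cytotoxicity monitored by SRB total-protein staining in parallel cultures.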

[9] = read-out: Macrophage Inflammatory Protein-1 Alpha (MIP1a), CCL3 (gene 6348); test: BSK_IMphg_MIP1a: BioMAP Diversity Plus: IMphg Assay for Macrophage Inflammatory Protein-1 Alpha (MIP1a) Biomarker Activity (AID 2284255); conditions: primary human endothelial cells with macrophages
Method: BSK_IMphg is a cell-based, multiplexed-readout assay that uses venular endothelial cells and macrophages, a human vascular primary cell, with measurements taken at 24 hours after chemical dosing in a microplate: 96-well plate.BSK_IMphg_MIP1a is an assay component measured in the BSK_IMphg assay. It measures MIP-1a antibody related to regulation of gene expression using ELISA technology.Data from the assay component BSK_IMphg_MIP1a was analyzed at the endpoint, BSK_IMphg_MIP1a, in the positive analysis fitting direction relative to DMSO as the negative control and baseline of activity. Using a type of binding reporter, gain or loss-of-signal activity can be used to understand protein changes. To generalize the intended target to other relatable targets, this assay endpoint is annotated to the 'cytokine' intended target family, where the subfamily is 'inflammatory factor'.
as §1, with “For PBMC viability (referred to as PBMC Cytotoxicity within the assay endpoint names), cells were plated (75,000/well in a 96-well plate) and then chemical samples added for 1 h before addition of activators, SEB and TSST-1 (20 ng/mL final concentration each). Cells were incubated for 90 h.” left out, “For PBMC proliferation, cells were plated and activated as above but incubated for only 16 h prior to addition of Alamar Blue.” left out

[10] = read-out: CD69, CD69 (gene 969); test: BSK_IMphg_CD69: BioMAP Diversity Plus: IMphg Assay for CD69 Biomarker Activity (AID 2284257); conditions: primary human endothelial cells with macrophages
Method in brief: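 Human venular endothelial cells co-cultured with macrophages; CD69 quantified by ELISA 24 h after compound addition. Activity fitted in the positive direction relative to DMSO baseline; cytotoxicity tracked in parallel cultures via SRB total-protein staining.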

CC(=O)OC(c1ccccc1)C(Cl)(Cl)Cl (stereo not given)
outcome [1]: inactive
outcome [2]: inactive
outcome [3]: inactive
outcome [4]: inactive
outcome [5]: inactive

COc1cc(OC)nc(NC(=O)NS(=O)(=O)c2ncccc2C(=O)N(C)C)n1
outcome [6]: inactive

CC1(C)Cc2cccc(O)c2O1
outcome [6]: inactive

CCOP(=S)(OCC)Oc1ccc(S(C)=O)cc1 (stereo not given)
outcome [6]: inactive

Nc1cccc2ccccc12
outcome [6]: inactive

CC(C)c1ccc(CO)cc1
outcome [6]: inactive

COC[C@H](C)N(C(=O)CCl)c1c(C)csc1C
outcome [6]: inactive

CCCCCCCCC(=O)NCc1ccc(O)c(OC)c1
outcome [6]: inactive

COP(=S)(OC)Oc1c(Cl)cc(C)cc1Cl
outcome [6]: inactive

CCCCC(CC)CO[N+](=O)[O-] (stereo not given)
outcome [6]: inactive

O=Cc1cccc(Oc2ccccc2)c1
outcome [6]: inactive

Oc1c(I)cc(I)cc1I
outcome [6]: inactive

CCOP(=S)(OCC)SCCS(=O)(=O)CC
outcome [6]: inactive

O=C(OC1CCCCC1)c1ccccc1C(=O)OC1CCCCC1
AC50 [6]: 20.9 µM (active)

COP(=S)(OC)Oc1cc(Cl)c(Cl)cc1Cl
outcome [6]: inactive

OCc1ccco1
outcome [6]: inactive

CCNc1nc(NC(C)(C)C)nc(SC)n1
outcome [6]: inactive

COP(=S)(OC)Oc1ccc(Sc2ccc(OP(=S)(OC)OC)cc2)cc1
outcome [6]: inactive

O=[N+]([O-])c1ccc2c3c(cccc13)CC2
outcome [6]: inactive

O=C(O)C(F)(F)C(F)(F)C(F)(F)C(F)(F)C(F)(F)C(F)(F)F
outcome [1]: inactive
outcome [7]: inactive
outcome [2]: inactive
outcome [3]: inactive
outcome [4]: inactive
outcome [8]: inactive
outcome [5]: inactive
outcome [9]: inactive
outcome [6]: inactive
outcome [10]: inactive

Oc1ccc(-c2ccccc2)cc1
outcome [6]: inactive

BrCCBr
outcome [6]: inactive

COP(=S)(OC)Oc1ccc(S(=O)(=O)N(C)C)cc1
outcome [6]: inactive

O=C(O)C(F)(F)C(F)(F)C(F)(F)C(F)(F)C(F)(F)C(F)(F)C(F)(F)C(F)(F)C(F)(F)C(F)(F)F
AC50 [1]: 6.52 µM (active) and 5.48 µM (active)
AC50 [7]: 4.89 µM (active) and 5.89 µM (active)
AC50 [2]: 3.39 µM (active)
outcome [2]: inactive
AC50 [3]: 5.59 µM (active)
AC50 [4]: 2.66 µM (active) and 4.56 µM (active)
outcome [8]: inactive
AC50 [5]: 3.33 µM (active) and 5.2 µM (active)
outcome [9]: inactive
AC50 [6]: 5.52 µM (active) and 6.52 µM (active)
outcome [10]: inactive

COC(=O)c1sccc1S(=O)(=O)NC(=O)Nc1nc(C)nc(OC)n1
outcome [6]: inactive

O=S(=O)(c1ccc(Cl)cc1)c1ccc(Cl)cc1
outcome [6]: inactive

CCSC(C)CC1CC(=O)C(C(CC)=NOC/C=C/Cl)=C(O)C1 (stereo not given)
outcome [6]: inactive

CCOC(=O)/C=C(C)/C=C/C[C@@H](C)CCCC(C)C
AC50 [6]: 32.3 µM (active)

CC(C)CCCCCCOC(=O)c1ccccc1C(=O)OCCCCCCC(C)C
outcome [6]: inactive

C(=NC1CCCCC1)=NC1CCCCC1
AC50 [6]: 7.53 µM (active)

ClC(Cl)=C(Cl)C(Cl)=C(Cl)Cl
outcome [6]: inactive

Nc1ncc([N+](=O)[O-])s1
outcome [6]: inactive

COC(=O)Cc1ccccc1
outcome [1]: inactive
outcome [2]: inactive
outcome [3]: inactive
outcome [4]: inactive
outcome [5]: inactive

ClC1=C(Cl)[C@]2(Cl)[C@H]3[C@H]([C@H]4C=C[C@H]3C4)[C@@]1(Cl)C2(Cl)Cl
outcome [6]: inactive

Nc1ccc(-c2ccc(N)c(Cl)c2)cc1Cl
outcome [6]: inactive

CC(=O)C(Cl)C(=O)N(C)C (stereo not given)
outcome [6]: inactive

NC(=S)Nc1ccccc1
outcome [6]: inactive

O=C(O)CCC(F)(C(F)(F)F)C(F)(F)F
outcome [1]: inactive
outcome [7]: inactive
outcome [2]: inactive
AC50 [3]: 5.95 µM (active)
outcome [3]: inactive
outcome [4]: inactive
outcome [8]: inactive
outcome [5]: inactive
outcome [9]: inactive
outcome [6]: inactive
outcome [10]: inactive
